Screening results: PubChem BioAssay, National Center for Advancing Translational Sciences (NCATS)
Rows were chosen to be rich in hits. Some 21% of all compounds tested hit in one or more screens of this group.
NS1 inh: qHTS Assay for Inhibitors of Influenza NS1 Protein Function; Potency, µM (highest dose often 46.1 µM), inactives show top-dose activity, positive = more growth; actives 0.4% (n = 270,000); AID 2326, 2010; calls by dose curve; note: potency is the fitted concentration of half-maximal effect; actives are rising curves; nearly all actives have a fitted effect of over 50% in size
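OD600 was taken as the measure of yeast growth restored by compound in an NS1-expressing S. cerevisiae strain. Cells had been washed out of glucose medium and diluted 1:100 into galactose -URA medium, pH 6.0.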
SARS PLP yeast: qHTS of Yeast-based Assay for SARS-CoV PLP. Potency, µM (top dose mostly 32.9 µM), inactives show at the top dose activity, positive = growth rescue, usual class: activators. actives 0.19% (n = 330,000). S. cerevisiae expressing SARS-CoV PLpro, growth rescue; calls by dose curve; note: potency is the fitted concentration of half-maximal effect; 0% is about no effect; nearly all actives have a fitted effect of over 55% in size
CHX counter: Cycloheximide Counterscreen for Small Molecule Inhibitors of Shiga Toxin. cell reporter, cycloheximide protein synthesis inhibition counterscreen. max response, %. actives 12% (n = 300,000). AID 2314, 2010; in the data active = max response mostly above about 13%, no sharp cut-off; inactive = mostly below about 14%; note: read at 38.3 µM for the half of the compounds with a filed dose; 0% is about no effect
Pf growth 96h: Primary qHTS for delayed death inhibitors of the malarial parasite plastid, 96 hour incubation. actives 6.9% (n = 320,000). Potency, µM (series often up to 28.7 µM), without a hit: top-dose activity change, negative = inhibition, usual class: inhibitors. AID 504834, 2011. P. falciparum luciferase reporter growth, 96 h; note: potency is the fitted concentration of half-maximal effect; % is set by controls: 0 for no effect and ±100 for the full control effect
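96 h incubation, 37 C, 5% CO2, of luciferase-reporter P. falciparum-infected RBCs (2% hematocrit, 0.05% parasitemia final) with test compounds; endpoint luminescence.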
Pf growth 48h: Primary qHTS for delayed death inhibitors of the malarial parasite plastid, 48 hour incubation. actives 5.9% (n = 310,000). P. falciparum luciferase growth in erythrocytes, 48 h. Potency, µM (series often up to 28.7 µM), without a hit: at the highest dose activity change, negative = inhibition, usual class: inhibitors; note: potency is the fitted concentration of half-maximal effect; % is set by controls: 0 for no effect and ±100 for the full control effect
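In quantitative HTS format, infected erythrocytes bearing luciferase-reporter parasites were treated for a single generation at 37 C. Luminescence after adding detection reagent served as the growth measure.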
Shiga inhibitor: A qHTS for Small Molecule Inhibitors of Shiga Toxin; Vero cells, Shiga toxin protein synthesis inhibition reporter; inhibition, % at 38.7 µM; actives 9.2% (n = 290,000); AID 2315, 2010; in the data active = inhibition mostly above about 28%, no sharp cut-off; inactive = mostly below about 43%; note: 0% is about no effect
* hit, by the source's call; u = inconclusive; x = no result given; [ ] = dose if it differs, or a comment. Unless noted, calls come from the whole dose curve; as a rule, active = well fitted inhibition curve with a large enough effect; inconclusive = small, poorly fitted or top-dose-only effect, or another doubt; inactive = no such curve, though single readings can be large or run the other way.

SMILES	NS1 inh	SARS PLP yeast	CHX counter	Pf growth 96h	Pf growth 48h	Shiga inhibitor
CCCN(S(=O)(=O)c1ccc(OCC)cc1)S(=O)(=O)c1cccs1	-8%	4%	28*	u	10µM*	37*
COc1ccc(NC(=O)CSc2ccccc2)c([N+](=O)[O-])c1	x	0%	60*	-77%	110%	99*
Cc1ccc(C)c(NC(=O)CSc2nccn2Cc2ccco2)c1	5%	2%	24*	20%	6%	54*
O=C1CSC(=Nc2ccccc2Cl)N1	2%	2%	16*	38%	12%	23
COC(=O)c1cn(NC(=O)C2CCC(C(C)(C)C)CC2)c(=O)c2ccccc12 (centres undefined)	11%	-1%	-3	4.1µM*	16%	-4
Cn1c(/C(C#N)=C/Nc2ccccn2)nc2ccccc21	-60%	5%	5	x	x	24
Cc1ccc(-c2nnn(CC(=O)N(c3ccccc3F)C(C(=O)NCC3CCCO3)c3c[nH]c4ccccc34)n2)cc1 (centres undefined)	24%	4%	1	12µM*	12µM*	-5
O=C(NC1(Cc2ccccc2)CCN(CCc2cccs2)C1=O)c1ccccc1 (centres undefined)	x	-4%	x	u	0%	x
C/C(=N\NC(=O)CSCc1ccc(Cl)cc1)c1ccc(NC(=O)c2ccccc2)cc1	-4%	-13%	23*	64%	x	21
S=C(Nc1ccc2c(c1)OCCO2)Nc1ccc2c(c1)OCO2	x	0%	57*	35%	227%	120*
CC(=O)COc1ccc(-c2csnn2)cc1	1%	1%	12	36%	50%	42*
Clc1ccc(OCc2nn3c(-c4ccco4)nnc3s2)cc1	-145%	-17%	12	-23%	15µM*	6
OCCCNc1cc(-c2ccnc(Nc3cccc(Cl)c3)n2)ccn1	-48%	-7%	23*	0.41µM*	0.74µM*	37*
CNc1nc(Oc2ccc(C(=O)OC)cc2)nc(SC)n1	-1%	-16%	-2	14%	10µM*	1
C=CCn1c(O)c(C(CC)=Nc2ccc3c(c2)CCC3)c(=O)[nH]c1=O	-9%	4%	8	21%	-13%	28
CCCCC(CC)C(=O)Nc1cc(C(=O)NCc2ccc(C)cc2)ccc1N1CCC2(CC1)CC(c1ccccc1)=NO2 (centres undefined)	u	-4%	-3	2.1µM*	3.3µM*	1
O=C(/C=C/c1ccoc1)c1ccccc1O	-4%	-26%	44*	2%	35%	97*
CCN(CC)CCn1c2c(c(SCC(=O)Nc3ccc(C)c(F)c3)nc1=O)CCCC2	x	1%	x	u	7.4µM*	x
COc1cccc(N(CC(=O)NC2CCCCC2)C(=O)CCC(=O)Nc2nccs2)c1	20%	1%	3	12µM*	u	14
O=C(Cc1c(F)cccc1Cl)N/N=C/c1cccnc1	10%	0%	2	50%	u	1
Cc1ccc(-c2nc3ccc([N+](=O)[O-])cc3[nH]2)cc1	x	-6%	16*	3%	129%	124*
COC(=O)C1=C(C)N(C2CCCCC2)C(=O)/C1=C\c1cccs1	x	8%	1	-20%	1%	-1
CCN(C(=O)c1ccc2c(Cl)c3c(nc2c1)CCC3)c1cccc(C)c1	-1%	-2%	22*	u	u	16
O=C(C1=C[C@H](c2ccc(C(F)(F)F)cc2)C[C@H](OCc2ccc(CO)cc2)O1)N1CCCCCCC1	-4%	-1%	2	9.3µM*	u	-2
O=C(COC(=O)/C=C/c1ccccc1Cl)NC1CCCC1	x	1%	x	-18%	-5%	x
SMILES	NS1 inh	SARS PLP yeast	CHX counter	Pf growth 96h	Pf growth 48h	Shiga inhibitor
CC(=O)NC(Cc1ccccc1)C(=O)N1CCN(C(=S)NCC(C)C)CC1 (centres undefined)	x	1%	-1	47%	9%	-5
Cc1ccc(C)c(NC(=O)CS(=O)(=O)c2cccc3nsnc23)c1	x	2%	10	17%	-10%	-12
COc1ccc(C(CCN2CCN(c3ccccc3)CC2)c2c(OC)cc(OC)c3c(-c4ccccc4)cc(=O)oc23)cc1 (centres undefined)	9%	1%	12	4.7µM*	3.3µM*	1
Cc1cccc(S(=O)(=O)N2CN(Cc3ccco3)c3nc4ccccc4nc32)c1	-4%	-10%	-3	u	u	-3
OC[C@@H]1O[C@H](OC2[C@@H](O)[C@@H](O)[C@@H](O)O[C@@H]2CO)[C@H](O)[C@@H](O)[C@@H]1OC1O[C@H](CO)[C@@H](O)[C@H](O)[C@@H]1O (some centres undefined)	x	x	-4	x	x	-5
CCn1c(SCC(=O)Nc2c(C#N)cnn2-c2ccccc2)nnc1-c1cccs1	-2%	1%	1	0%	-2%	-4
CCOc1ccc(N(CC(=O)Nc2cccc(OC)c2)S(=O)(=O)c2c(C)noc2C)cc1	0%	-6%	-2	0.83µM*	u	-16
O=C(Cc1ccc(Cl)cc1)Nc1cccc(S(=O)(=O)N2CCCCC2)c1	x	0%	x	u	u	x
C#CCOCCOCCOCCNc1nc(N2CCN(C(=O)CCCCCCCCCCNC(=O)Cn3cc(CCCCCN)nn3)CC2)nc(N2CCN(C(=O)CCCCCCCCCCNC(=O)[C@H]([C@@H](C)CC)n3cc(CCCCN=C(N)N)nn3)CC2)n1	x	-7%	x	3.3µM*	2.1µM*	x
O=C(NCc1ccco1)c1ccc(N2CCOCC2)c([N+](=O)[O-])c1	4%	0%	-1	u	-1%	-8
NS(=O)(=O)c1ccc2ccccc2c1	-3%	1%	0	26%	-2%	10
O=C(Nc1ccc(F)cc1)c1cccc(C(=O)Nc2ccc(F)cc2)c1	4%	-1%	-1	2%	15%	-4
CC(C)(C)c1ccc(C(=O)O)c(C(=O)c2ccccc2)c1	-1%	0%	1	23%	31%	-15
CC(NC(=O)Nc1ccc(F)cc1F)c1ccncc1 (centres undefined)	-3%	2%	-1	x	-5%	-4
CC(=O)c1ccc(NC(=O)CCNC(=O)c2ccccc2Cl)cc1	-13%	-2%	-2	3%	-5%	-8
N#C/C(=C\Nc1ccccc1O)c1nc2ccccc2o1	-39%	-87%	26*	10µM*	1.7µM*	71*
COc1ccc(NC2CCCN(C(=O)CCc3cn[nH]c3)C2)cc1 (centres undefined)	7%	-1%	-3	54%	u	-7
C(=C\c1ccco1)/C1=NN(c2ccccc2)C(c2ccco2)C1 (centres undefined)	-5%	-22%	40*	u	9%	80*
CCn1cc(C(=O)NCc2ccncc2)c(=O)c2cc(F)c(N3CCN(C(=O)c4ccco4)CC3)cc21	-12%	0%	-3	10µM*	6.6µM*	24
Cc1ccc2nc(-c3ccccc3)cc(C(=O)N3CC(C)OC(C)C3)c2c1 (centres undefined)	x	-3%	x	u	10µM*	x
O=C(N/N=C/c1ccco1)c1cc(-c2cccs2)[nH]n1	9%	7%	18*	-25%	-20%	19
